Most compounds without a hit are left out; they make up all but 4.3% or so of the library.
HSF1 activator – HSF-1 activators, primary screen, NIH3T3-HGL cells, MG132 stress, luminescence, single point; NIH3T3-HGL HSF-1 luciferase reporter, 8 h; 100% = twice DMSO control signal; 1.7% of 300,000 active; activation, % at 9 µM; AID 504408, 2011;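 active = mean replicate activation of at least 50% with a set share of replicates each reaching 50%; inconclusive = only one of those two conditions met; inactive = mean below 50% and too few replicates reaching it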;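 also: 0% = median of the neutral control wells and 100% = twice that signal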
esBAF inh – Bmi1 luciferase reporter increase in mESCs, primary screen, esBAF inhibitor project, mouse ES cells, Bmi1 luciferase knock-in, single point. 24 h; 100% = twice the neutral-well signal. reporter increase, % at 12.5 µM. 2% of 350,000 active; in the data active = activation above about 40%; inconclusive = no clear call, values can overlap the other calls;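 also: 0% = median of the plate's neutral control wells and 100% = double that signal; a rise in the Bmi1 reporter signal indicates esBAF inhibition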
HSF1 inhib – HSF1 inhibitors in luciferase reporter cells, primary screen, cell-based, NIH3T3, luminescence | activity change, negative = inhibition, % at 7.5 µM (by protocol) | AID 2098, 2009 | 0.77% of 300,000 active | NIH3T3-HGL HSE-luciferase, MG132-induced, luminescence 8 h; hits give low values;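 active = more than half of replicate wells show activity change below -50%, luminescence cut by over half; inconclusive = some wells, but at most half, below -50%; inactive = no replicate well below -50%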;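 also: luciferase reports HSF-1 transcriptional activity via heat shock element; 0% = median of DMSO wells and -100% = zero luminescence signal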
MITF act – activators of MITF-driven TRPM1 promoter reporter, primary screen, cell-based, SK-MEL-5, luciferase, single point; SK-MEL-5 TRPM1-promoter luciferase, 24 h; % of positive control, neutral wells = 0; activation, % at 12.5 µM; 0.75% of 300,000 active; AID 588334, 2011;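 active = mean activation of at least 80% with every replicate also reaching 80%; inconclusive = mean reaches 80% but some replicate falls short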;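 also: 0% = neutral control wells and 100% = parthenolide positive control wells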
SMARCA2 act – SMARCA2 (BRM) function activators, primary screen, cell-based, luminescence, high throughput; activation, % at 9.1 µM; MG213 cells, MMTV-luciferase reporter, dexamethasone, overnight; 1% of 370,000 active; in the data active = activation above about 7.8%;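 also: 0% = vehicle wells and 100% = reference activator wells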
Wnt bcat act – Wnt/beta-catenin pathway activators, primary screen, cell-based, plate reader, single point; Wnt/beta-catenin reporter cell assay, activator; activation, % at 9.35 µM; 1.2% of 300,000 active; AID 743398, 2014; in the data active = activation above about 30%, passing the limit was not always enough; inconclusive = no clear call, values can overlap the other calls;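 also: 0% = neutral control wells and 100% = positive control wells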
Numbers without * were called inactive; ? = inconclusive; nt = no result given; ! = not active in a repeat.

SMILES	HSF1 activator	esBAF inh	HSF1 inhib	MITF act	SMARCA2 act	Wnt bcat act
CC(C)(C)Cc1nnc(NC(=O)c2ccc3c(c2)OCO3)s1	58*	46*	26	68	0	15
O=C(N/N=C/c1cc([N+](=O)[O-])ccc1O)c1ccncc1	-61	6	-54*	-1	-3	0
COc1ccc(S(=O)(=O)N(C)C[C@@H]2Oc3ccc(NS(=O)(=O)c4ccc(F)cc4)cc3CC(=O)N([C@@H](C)CO)C[C@H]2C)cc1	nt	11	nt	nt	nt	nt
Cc1ccc(NC(=O)NCC2CC2(Cl)Cl)cc1 (centres undefined)	26	50*	18	54	4	15
C[C@@H](NC(=O)[C@H]1[C@H](CO)[C@H]2Cn3c(cccc3=O)[C@@H]1N2Cc1ccccc1)c1ccccc1	nt	0	nt	nt	nt	nt
O=C(O)[C@H]1[C@H](CO)[C@H]2Cn3c(ccc(-c4ccccc4)c3=O)[C@H]2N1CCc1ccccc1	nt	4	nt	nt	nt	nt
COc1ccc(OC)c2sc(N(CCCN(C)C)C(=O)c3ccc(S(=O)(=O)N4CCc5ccccc5C4)cc3)nc12	-69	nt	-69*	nt	nt	nt
CNc1sc(C(=O)c2cccs2)c(N)c1-c1nc2ccccc2s1	35	nt	22	98*	4	nt
COc1ccc2[nH]c3c(c2c1)CCn1c-3nc2ccccc2c1=O	nt	-14	nt	28	nt	41*
Cc1ccc(NC(=O)Nc2ncccc2C)cc1	42	nt	16	29	6	30
O=C(c1cc(COc2ccc(F)cc2Cl)on1)N1CCCCCCC1	12	25	8	30	-2	5
O=C(CN1C(=O)NC2(CCCCCC2)C1=O)Nc1cccc(F)c1	nt	-6	nt	nt	-3	0
CC(=O)Nc1ccc(C(=O)OCC(=O)N2CCCC2)cc1	-9	-3	-4	-1	-1	-1
CCCOc1ccc(-c2c(=O)n(O)c3ccccc3[n+]2[O-])cc1	44	50*	41	nt	4	14
O=C(NCc1ccccn1)c1cccc([N+](=O)[O-])c1	62*	-19	18	-6	2	-1
C[C@@H]1CN([C@H](C)CO)C(=O)Cc2cc(NC(=O)NC3CCCCC3)ccc2O[C@H]1CN(C)Cc1ccc2c(c1)OCO2	nt	4	nt	nt	nt	nt
Cn1ccs/c1=N\C(=O)Nc1ccccc1	11	56*	19	91*	4	27
CNC[C@@H]1Oc2cc(-c3cncnc3)ccc2S(=O)(=O)N([C@H](C)CO)C[C@H]1C	nt	-8	nt	nt	nt	nt
CO[C@H]1CN(C)C(=O)c2ccc(NS(=O)(=O)c3ccccc3C)cc2OC[C@H](C)N(C)C[C@H]1C	nt	0	nt	nt	nt	nt
CC(=O)Nc1ccc(C(=O)OCc2ccccc2Cl)cc1	21	nt	13	37	1	0
C[C@@H]1CN([C@H](C)CO)S(=O)(=O)c2ccc(/C=C/c3ccccc3)cc2O[C@H]1CN(C)C(=O)CN1CCOCC1	nt	3	nt	nt	nt	nt
CCOC(=O)c1snc(-c2ccc(F)cc2)c1N	59*	?	18	66	-1	nt
Cc1cc(NC(=O)COC(=O)COc2ccc(C(=O)c3ccccc3)cc2)no1	44	-7	5	nt	0	6
CCNc1ccc(Br)cc(C(=O)/C=C/c2c(Cl)cccc2Cl)c1=O	73*	2	49	nt	nt	nt
COc1ccc(S(=O)(=O)N[C@@H]2CC[C@H](CCn3cc(C(C)C)nn3)O[C@@H]2CO)cc1	nt	4	nt	nt	nt	nt
SMILES	HSF1 activator	esBAF inh	HSF1 inhib	MITF act	SMARCA2 act	Wnt bcat act
CCc1ccc(NC(=O)c2cnn(-c3ccccc3)c2C2CCNCC2)cc1	-23	nt	-5	-11	1	-3
Nc1ncnc(N)c1N=Nc1ccccc1	17	-20	0	-15	7	1
CCCNC(=O)c1oc2ccc3c(c2c1C)C=CC(C)(C)O3	28	56*	19	105*	1	38*
O=C(CNS(=O)(=O)c1ccccc1F)Nc1ccc(N2CCOCC2)cc1	-91	-2	-88*	nt	7	nt
O=C(Nc1ccc2c(c1)OCCO2)c1cccc(Br)c1	57*	37	22	nt	4	27
CCCC(=O)Nc1ccc2c(c1)C(=O)N(C)[C@@H]1CC[C@H](CC(=O)NCCc3ccccc3)O[C@H]1CO2	nt	-2	nt	nt	nt	nt
Nc1c(OS(=O)(=O)c2ccccc2)cccc1OS(=O)(=O)c1ccccc1	nt	nt	nt	nt	2	60*
CS(=O)(=O)c1nc(-c2ccc(F)cc2)cc(C(F)(F)F)n1	-92	nt	-93*	-97	-11	?
O=C1CC(c2ccccc2)Oc2ccc(Cl)cc21 (centres undefined)	nt	nt	nt	5	0	0
Cn1nc(C(=O)Nc2ccccc2N2CCOCC2)ccc1=O	nt	0	nt	11	-1	1
Cc1[nH]c2ccc(F)cc2c1CCN1C(=O)OC(C)(C)C1(C)O (centres undefined)	-13	-3	-5	9	-2	39*
CC(C)C[C@H]1CN([C@@H](Cc2ccc(O)cc2)CN2CCC[C@@H]2CN2C(=S)NC[C@@H]2Cc2ccccc2)C(=S)N1CC1CCCCCC1	nt	-4	nt	nt	-1	-4
CC(C)c1ccccc1OCCCCCN1CCOCC1	5	-7	-7	nt	-4	-5
Cc1nc(-c2ccc([N+](=O)[O-])cc2)nc2[nH]ccc(=O)c12	33	?	20	105*	5	37*
O=C(CN(Cc1ccccc1Cl)S(=O)(=O)c1ccc(Cl)cc1)N/N=C/c1ccc(C(=O)O)cc1	-89	9	-86*	9	1	4
COc1cccc(-c2nn(C)c3sc(C(=O)Nc4ccc5c(c4)OCCO5)cc23)c1	55*	?	34	29	nt	nt
Cc1ccc(NC(=O)c2cc(N3C(=O)C=CC3=O)ccc2Cl)cc1C	60*	nt	44	-13	1	16
CCNC(=O)c1ccc(CSc2nc3ccccc3s2)cc1	21	nt	5	60	0	16
Cn1c(N)c(C(=O)Nc2ccccc2F)sc1=S	nt	nt	nt	nt	-4	4
Cc1[nH]nc2c1C(c1cc(Br)cs1)C(C#N)=C(N)O2 (centres undefined)	70*	nt	65	-32	-2	-4
CS(=O)(=O)Nc1ccc2c(c1)[C@@H]1C[C@@H](CC(=O)NCc3ccc(Cl)cc3)O[C@H](CO)[C@@H]1O2	nt	-2	nt	nt	nt	nt
C[C@@H]1CN([C@H](C)CO)C(=O)c2cccc(NC(=O)Nc3ccc(F)cc3)c2O[C@@H]1CN(C)S(C)(=O)=O	nt	1	nt	nt	nt	nt
CO[C@@H]1CN(C)C(=O)c2cc(NS(C)(=O)=O)ccc2OC[C@@H](C)N(C(=O)C2CCCCC2)C[C@H]1C	nt	0	nt	nt	nt	nt
COc1cccc(NC(=O)CSc2nc3c([nH]c4ccccc43)c(=O)n2C)c1	95*	nt	41	-20	1	-19

Compound activity from PubChem.
